From PubChem BioAssay (NCATS)
A number with no mark means an inactive call. Where a call stands in place of a potency, no number is given. Active and inactive are the calls of the source. The call rests on the fitted dose curve; in most records, active means well fitted inhibition curve with a large enough effect; inconclusive means small, poorly fitted or top-dose-only effect; inactive means flat fitted curve, though single readings scatter. *1 amine or outer side, *2 acyl side, *3 side chain or, on linkers, in order; H or OH if unused. Where a SMILES comes first, the peptide text is derived from it. Bridges are numbered along the chain shown (N, C = ends). X6 = O=C(CCC[*:2])[*:1]

What follows are compounds tested on Nanoluciferase (engineered Oplophorus gracilirostris luciferase) (assay: Primary Nanoluciferase (NLuc) qHTS assay for identification of artifact compounds. (AID 1845222)). Conditions: NLuc-conditioned medium, Nano-Glo luminescence, 5 min; series mostly up to 54.1 µM.
Excerpt: PI: Alexander Tropsha Ph.D.
UNC Eshelman School of Pharmacy
University of North Carolina, Chapel Hill, North Carolina
Hits from high-throughput screening (HTS) of chemical libraries are often false positives due to their interference with the assay detection technology. In response to this problem, we generated the largest publicly available library of chemical liabilities and developed a free webtool to predict HTS artifacts, both of which are described herein. More specifically, we generated, curated, and integrated HTS datasets for thiol reactivity, redox activity, and luciferase (firefly and nano) activity. Using these curated datasets, we developed and validated several Quantitative Structure-Interference Relationship (QSIR) models to predict nuisance behavior. […] These models were employed for virtual profiling of the National Center for Advancing Translational Science's (NCATS) in-house library, and 256 compounds for each assay were selected for the experimental validation of nuisance behavior. The BA for these external predictions ranged from 58 to 78% for compounds within the applicability domains of the models. […] The models developed in this study, along with aggregation models previously developed by our group (SCAM Detective) were implemented in "Liability Predictor," an online tool which may be used as part of chemical library design or for triaging HTS hits. Both the models and the curated datasets are publicly available at https://liability.mml.unc.edu/.
SEQUENCE No. (e.g., 1, 2, 3, etc.); […] (e.g., Cells, Incubation, Reagent, etc.); VALUE; DESCRIPTION.
1; Reagent; 2 uL; Nanoluciferase media.
2; Compounds and control; 16 nL; Kalypsis pin tool (Wako USA) equipped with a 1536-well pin head.
4; Reagent; 2 uL; Luciferase enzyme.
6; Detection; Luminescence, ViewLux microplate reader.
NOTES (numbers refer to Sequence numbers above)
1. Medium was collected from the culture flasks of NLuc-expressing S16 cells (80% confluent) prior to cell plating, filtered through a 0.22um filter, and frozen at -20C prior to use. Media was diluted (1:55) and 2 uL was dispensed into all wells of a 1536-well assay plate (solid-bottom white plate; Greiner Bio One, Monroe, NC).
2. A Wako Pin-tool (Wako Automation, Richmond, VA) was used to transfer 16 nL of compounds (consisting of 7-plates in qHTS format, final concentration range 18.3 nM to 114 uM) or control Cilnidipine (final concentration range 623 nM to 80 uM).
3. 15 min. incubation at room temperature protected from light.
4. 2 uL of NLuc substrate (1:100 in Nano-Glo luciferase buffer; Nano-Glo luminescence assay, Promega, Madison, WI) was dispensed for a final assay volume of 4 uL.
5. Plates were centrifuged (121xg, 15 seconds) and incubated for 5 minutes.
6. Samples were read for luminescence on a ViewLux CCD imager (PerkinElmer). Data were normalized to no-enzyme (0% activity) and no-inhibitor (DMSO; 100%) controls and the resulting percent inhibition data were fitted to a 4-parameter Hill equation using NCATS in-house software.
`CC(C)CC1(C(=O)OCc2ccc(O[C@@H]3O[C@H](CO)[C@@H](O)[C@H](O)[C@H]3O)cc2)CC(=O)OC(C(=O)O)CC(=O)OCC2OC(O1)C(OC(=O)/C=C/c1ccc(O)cc1)C(O)C2O` (stereo not given in full) showed an activity, negative = inhibition of -4.21% [at 11.6 µM]. In the case of `O=C(/C=C/c1ccc(O)cc1)OC[C@]12O[C@H]1[C@@H](O)[C@@H]1C=CO[C@@H](O[C@@H]3O[C@H](CO)[C@@H](O)[C@H](O)[C@H]3O)[C@@H]12`, the Potency was “inactive”. `O=C(NCC(=O)N1CC[C@H](NC2CCC(O)(c3ccc(-c4ncccn4)cn3)CC2)C1)c1cccc(C(F)(F)F)c1` (stereo not given in full) was tested, and the Potency was “inactive”. For `C[C@@H]1O[C@@H](O[C@H]2[C@H](O[C@H]3[C@H](O[C@H]4CC[C@@]5(C)C(CC[C@]6(C)C5CC=C5[C@@H]7CC(C)(C(=O)O)C[C@@H](O)[C@]7(C)CC[C@]56C)[C@@]4(C)CO)O[C@H](C(=O)O)[C@@H](O)[C@@H]3O)O[C@H](CO)[C@H](O)[C@@H]2O)[C@H](O)[C@H](O)[C@H]1O` (stereo not given in full), the activity, negative = inhibition was -2.21% [at 11.6 µM]. In the case of `O=C(c1ccc(C#Cc2cccc(F)c2)cn1)N1CC2CC2C1` (stereo not given), the Potency was “inactive”. In the case of `C[C@@H]1CC[C@H]2C(C)(C)[C@H](O)[C@H](O)C[C@]2(C)[C@@]12Cc1c(O)cc3c(c1O2)CNC3=O`, the Potency was “inactive”. `COc1c(OC2OC(CO)C(O)C(O)C2O)ccc(O)c1C(=O)OCc1ccccc1O[C@@H]1O[C@H](CO)[C@@H](O)[C@H](O)[C@H]1O` (stereo not given in full) was tested, and the Potency was “inactive”. In the case of `O=C(CCO[C@@H]1O[C@H](CO)[C@@H](O)[C@H](O)[C@H]1O)c1ccc(O)cc1`, the Potency was “inactive”. With `CC[C@H](C)[C@@H]1NC(=O)[C@H](Cc2ccc(OC)cc2)NC(=O)CCCSC[C@@H](C(=O)N2CCC[C@H]2C(=O)N[C@@H](CC(C)C)C(=O)NCC(N)=O)NC(=O)[C@H](CC(N)=O)NC(=O)[C@H](CCC(N)=O)NC1=O` (Y(Me)IQNCPLG-NH2; linker N-5 via X6) the Potency was “inactive”. In the case of `CC1(CO)CC2C(O)C(=O)C3(CO)CC3(C)C2C1` (stereo not given), the Potency was “inactive”. `C=CC(C)(O)CC/C=C(\C)C(=O)OC1CC2(C(=O)O)CCC3(C)C(=CCC4C5(C)CCC(OC6OC(COC7OCC(O)C(O)C7O)C(O)C(OC7OCC(O)C(O)C7O)C6OC6OC(CO)C(O)C(O)C6OC6OCC(O)C(O)C6O)C(C)(C)C5CCC43C)C2CC1(C)C` (stereo not given) was tested, and the activity, negative = inhibition was 2.64% [at 11.6 µM]. `OC1COC(OCC2OC(OCCc3ccccc3)C(O)C(O)C2O)C(O)C1O` (stereo not given) was tested, and the Potency was “inactive”. `CC(=O)O[C@H]1CC[C@@]2(CI)C(=CC[C@@H]3[C@@H]2CC[C@]2(C)[C@@H]([C@H](C)CCCC(C)C)CC[C@@H]32)C1` gave an activity, negative = inhibition of -1.76% [at 11.6 µM]. With `C[C@@H]1CCC2C(C)(C)[C@H](O)CC[C@]2(C)[C@@]12Cc1c(O)cc3c(c1O2)CN(CCO)C3=O` (stereo not given in full) the Potency was “inactive”. In the case of `C=C1[C@H]2CC[C@]3(O)[C@@](CC[C@@H]4[C@](C)(C(=O)O)CCC[C@]43C)(C2)[C@H]1OC(=O)/C(C)=C\C`, the Potency was “inactive”. For `COC(=O)C1=COC(OC2OC(CO)C(O)C(O)C2O)C2C1CC(OC(=O)C(O)CC(=O)O)C2C` (stereo not given), the Potency was “inactive”. For `C[C@H]1C[C@H]2[C@@H]3CCC4=CC(=O)C=C[C@]4(C)[C@@]3(F)[C@@H](O)C[C@]2(C)[C@@]1(O)C(=O)COP(=O)(O)O`, the Potency was “inactive”. `COC1C=C([C@@H]2CC=C3[C@@]4(C)C(CC[C@]32C)[C@@]2(C)C=CC(=O)C(C)(C)C2C[C@H]4OC(C)=O)C(=O)O1` (stereo not given in full) was tested, and the Potency was “inactive”. For `O=C(NC[C@H](O)CN1CCc2ccccc2C1)c1cc(NC2COC2)ncn1`, the Potency was “inactive”. With `CC1CCC2(C)C(CC(O)C(O)C23CO3)C1(C)CCC1=CC(O)OC1=O` (stereo not given) the Potency was “inactive”. With `COc1cc(C(C)=O)ccc1O[C@@H]1O[C@H](CO[C@@H]2O[C@@H](C)[C@H](O)[C@@H](O)[C@H]2O)[C@@H](O)[C@H](O)[C@H]1O` the Potency was “inactive”. In the case of `O=C(NCc1ccc(OC(F)(F)F)cc1)C1c2ccccc2C(=O)N1C1CCOCC1` (stereo not given), the Potency was “inactive”. In the case of `c1ccc(C(OC2CCN(CCCc3nn[nH]n3)CC2)c2ccccc2)cc1`, the Potency was “inactive”. `OCCc1ccc(O[C@@H]2O[C@H](CO)[C@@H](O)[C@H](O)[C@H]2O)c(O)c1` was tested, and the Potency was “inactive”. With `CC1CCC2C(C)(C)C(O)CCC2(C)C12Cc1c(O)cc3c(c1O2)CN(C(CCC(N)=O)C(=O)O)C3=O` (stereo not given) the Potency was “inactive”. With `COC1C2=C(COC2=O)C2(C)CCCC(C)(CO)C2C1OC(=O)c1ccccc1` (stereo not given) the Potency was “inactive”. `C=C(C(=O)O)C1CCC(C)C2CCC(=O)OC2(C)C1` (stereo not given) was tested, and the Potency was “inactive”. In the case of `CC1(C)CCC(C)(C)c2cc([C@@H](O)C(=O)Nc3ccc(C(=O)O)cc3F)ccc21`, the Potency was “inactive”. `CC(C)CNC(=O)/C=C/CCCCc1ccc2c(c1)OCO2` was tested, and the Potency was “inactive”. For `CC1CCC2C(C(=O)O)=CC3C(O)C(C)(C)CC123` (stereo not given), the Potency was “inactive”. In the case of `CCC(=O)N[C@@H]1Cc2ccccc2[C@H](c2ccccc2)C1`, the Potency was “inactive”. For `CC1=C(C)C(=O)OC(C(C)(O)C2CCC3C4CC=C5CC(OC6OC(COC7OC(CO)C(O)C(O)C7O)C(O)C(O)C6O)CC(O)C5(C)C4CCC32C)C1` (stereo not given), the Potency was “inactive”. With `C[C@@H]1CC[C@]2(C(=O)O)CC[C@]3(C)C(=CCC4[C@]5(C)C(CC[C@]43C)C(C)(C)[C@@H](O)[C@H](O)[C@@H]5O)C2[C@]1(C)O` (stereo not given in full) the Potency was “inactive”. In the case of `N#Cc1ccnc(N2C(=O)CC[C@H]2C(=O)N(c2cncc(F)c2)[C@H](C(=O)NC2CC(F)(F)C2)c2ccccc2Cl)c1`, the Potency was “inactive”. `CC1OC(OC2C(CO)OC(OCC3OC(OC(=O)C45CCC(C)(C)CC4C4=CCC6C7(C)CCC(OC8OC(C(=O)O)C(O)C(OC9OC(CO)C(O)C(O)C9O)C8O)C(C)(C)C7CCC6(C)C4(C)CC5)C(O)C(O)C3O)C(O)C2O)C(O)C(O)C1O` (stereo not given) was tested, and the activity, negative = inhibition was 0% [at 11.6 µM]. With `C[C@@H]1CC[C@]2(C(=O)O)CC[C@]3(C(=O)O)C(=CCC4[C@@]5(C)CC[C@H](O[C@@H]6O[C@@H](C)[C@H](O[C@@H]7O[C@H](CO)[C@@H](O)[C@H](O)[C@H]7O)[C@@H](O)[C@H]6O)C(C)(C)C5CC[C@]43C)C2[C@H]1C` (stereo not given in full) the Potency was “inactive”. With `COC1=CC(=O)O[C@@H](/C=C/c2ccccc2)[C@@H]1O` the Potency was “inactive”. In the case of `O=C(O[C@@H]1O[C@H](CO)[C@@H](O)[C@H](O)[C@H]1O)c1c(O)cc(O)cc1/C=C/c1ccccc1`, the Potency was “inactive”. `CNC(=O)Nc1ccc(OC)c(NC(=O)NC(=O)c2cc(F)c(F)cc2Cl)c1` was tested, and the Potency was “inactive”. With `CC1(C)CCCC2(C)C(CO)C3CCC2C31` (stereo not given) the Potency was “inactive”.
